# This is part of a sample that, as a whole, favours compounds with a hit. Of some 83,000 tested, about 20% had one in any assay.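 Results are percent growth after 48 hours of single-concentration exposure. 100 means growth as in untreated cells, lower positive values show inhibition; negative values down to -100 show cell death.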 Activity calls are given as the source filed them. Rule for the calls: active = growth percent below 10; inactive = the rest.
# Test system: A498 renal
# Test: NCI-60 one-dose screen, 48 h (100 = growth as untreated, 0 = no growth, -100 = all killed)
# Settings: 10 µM unless noted
row,SMILES,growth
1,CCCCCCCCCCCCCCCCCCOP(=O)(O)O,110% (inactive)
2,O=P(OCCCl)(OCCCl)C(O)c1ccccc1Cl (centres undefined),121% (inactive)
3,O=C1C(=O)c2ccccc2C(O)=C1CCCc1ccc(Oc2ccccc2)cc1,66.1% (inactive)
4,O=C(O)COc1ccc([N+](=O)[O-])cc1Cl,115% (inactive)
5,COC(=O)c1cc(Nc2ccc(O)c3c2C(=O)c2c([N+](=O)[O-])ccc(O)c2C3=O)cc(C(=O)OC)c1,93.8% (inactive)
6,COc1ccc(-c2nnc(SCC(=O)Nc3ccc(C(=O)/C=C/c4cc(OC)c(OC)c(OC)c4)cc3)n2-c2ccccc2)cc1OC,-69.7% [100 µM] (active)
7,O=C(NC1CCN(Cc2ccccc2)CC1)c1cc(-c2cccnc2)nc2ccc(Cl)cc12,67.2% (inactive)
8,CC(=O)CC(=O)OC/C=C(/C)CCC=C(C)C,117% (inactive)
9,CCn1cnc(C[C@H](NC(=O)[C@@H](NC(=O)Nc2cc(C(F)(F)F)cc(C(F)(F)F)c2)C(C)C)C(=O)OC)c1,-89.5% [100 µM] (active)
10,CCCCCCCCCCCCCCCCNC(=S)N/N=C/c1ccc(O)cc1O,91.1% (inactive)
11,COC(=O)[C@H](Cc1cn(C)cn1)NC(=O)[C@H](Cc1c[nH]c2ccccc12)NC(=O)Nc1cc(C(F)(F)F)cc(C(F)(F)F)c1,-35.8% [100 µM] (active)

# Test system: CCRF-CEM leukemia
# Test: as above
# Settings: 10 µM
row,SMILES,growth
1,CC(=O)O.[In],85.4% (inactive)
2,CC(=O)Nc1ccc(S(=O)(=O)Cl)cc1,90.9% (inactive)
3,COc1ccc(/C=C/C(=O)/C=C/c2cc3ccccc3[nH]c2=O)cc1,8.49% (active)
4,NC(CSC(c1ccccc1)(c1ccccc1)c1ccccc1)C(=O)NCC(=O)O (centres undefined),53.5% (inactive)
5,CC(Br)c1nc2ccccc2cc1C(N)=O (centres undefined),84.5% (inactive)
6,O=C(NCCNCCO)c1cc([N+](=O)[O-])cc([N+](=O)[O-])c1O,94.3% (inactive)
7,CCCCS(=O)(=O)c1cc(Nc2ccc(O)c3c2C(=O)c2ccccc2C3=O)ccc1C,59.7% (inactive)
8,Cn1c2ccccc2c2ccccc21,92.5% (inactive)
9,COC1=CC(c2ccc[nH]2)=N/C1=C\c1[nH]c(C)c(C(=O)CCCCC(=O)NC(C)(C)C)c1C,68.5% (inactive)
10,Oc1ccc(Br)cc1/C=N/NC(=S)NC12CC3CC(CC(C3)C1)C2,-21.1% (active)
11,O=C1C(=O)c2ccccc2C(O)=C1CCCc1ccc(Oc2ccccc2)cc1,32.1% (inactive)
12,O=C(O)COc1ccc([N+](=O)[O-])cc1Cl,88.8% (inactive)
13,CC(=O)N(N=O)c1ccc([N+](=O)[O-])cc1Cl,46.8% (inactive)
14,COC(=O)c1cc(Nc2ccc(O)c3c2C(=O)c2c([N+](=O)[O-])ccc(O)c2C3=O)cc(C(=O)OC)c1,23% (inactive)
15,CC(C)(CNC1CCCCC1)OC(=O)c1ccccc1,84.7% (inactive)
16,O=C(NC1CCN(Cc2ccccc2)CC1)c1cc(-c2cccnc2)nc2ccc(Cl)cc12,64% (inactive)
17,CC(=O)CC(=O)OC/C=C(/C)CCC=C(C)C,116% (inactive)
18,CC(=O)C(CO)C(=O)Nc1ccccc1 (centres undefined),99.2% (inactive)

# From PubChem BioAssay (NCI)
